# Screens: PubChem, The Scripps Research Institute Molecular Screening Center
# Shown is part of a subset that was picked to be rich in hits.
# TTR transcr act: TTR transcription activators in neuroblastoma reporter cells, primary screen, cell-based, luminescence, SH-SY5Y, TTR promoter Gaussia luciferase | actives 1.3% (n = 92,000) | activation, % at 16.7 µM | 100% = recombinant luciferase protein wells;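 active means activation above the mean of all tested compounds plus 3 SD, cut at about 9.5% in these data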;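 further: cells exposed to compounds for one day before reading; 0% = median of all test compound wells on the plate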
# HuH7 TTR inh: TTR promoter reporter inhibitors in hepatoma cells, counter-screen for TTR transcription activator project, cell-based, luminescence, HuH7 hepatoma; HuH7 TTR promoter-Gaussia luciferase reporter; inhibition, % at 16.7 µM; actives 4% (n = 1,100); shares compounds with TTR transcr act;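 active means average inhibition above the solvent-only control wells' mean plus 3 SD, cut at about 15% in these data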;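 further: 0% = cells with DMSO only and 100% = cells with inhibitor control FD; inhibitors lower well luminescence so higher value means more inhibition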
# TTR act confirm: TTR transcription activators, retest, confirmation, cell-based, luminescence, SH-SY5Y, triplicate; shares compounds with TTR transcr act; 1,100 tested, under 10 active; AID 1117280, 2014; SHSY5Y TTR promoter Gaussia luciferase; 100% = purified Lucia enzyme wells, no cells; activation, % at 16.7 µM;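 active means mean activation above a set limit taken from the earlier primary screen, cut at about 11% in these data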;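 further: 0% = DMSO-treated cells and 100% = recombinant Lucia luciferase without cells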
# Numbers without * were called inactive.
SMILES,TTR transcr act,others
CCCC(=O)NNC(=O)c1ccoc1C,16.8*,HuH7 TTR inh=-8.8;TTR act confirm=-0.6
NS(=O)(=O)c1ccc(Cc2ncc(C(F)(F)F)cc2Cl)s1,1.2,
COc1cccc(C2NC(=O)NC(C)=C2C(=O)Nc2ccc(C)cc2)c1 (centres undefined),21.2*,HuH7 TTR inh=-10.6;TTR act confirm=0.3
CC(C)N1CCCCC(NC(=O)c2ccc(Cl)cc2Cl)C1=O (centres undefined),-1.7,
Nc1nc(-c2ccc3c(c2)CCO3)cs1,-0.3,
COc1ccc(C(=O)COc2nc(C)cc(C)c2C#N)cc1,7.2,
CCN1C[C@@H]2[C@@H]3C(=O)N(Cc4ccccc4)C(=O)[C@@H]3[C@](C)(C(=O)OC)N2C1=NC1CCCCC1,24.8*,HuH7 TTR inh=-1.6;TTR act confirm=0.0
O=C(CCC(=O)c1cccs1)NNC(=O)c1cc(Cl)ccc1Cl,0.3,
COc1ccc(CN[C@@H]2CC[C@@]34CCCN3C(=O)CCC[C@H]4C2)cc1OC,5.1,
Cc1cccc(C)c1NC(=O)CC(NCCc1ccccc1)C(=O)O (centres undefined),-1.9,
CCCN=C1N(CC)C[C@@H]2[C@@H]3C(=O)N(Cc4ccccc4)C(=O)[C@@H]3[C@](C)(C(=O)OC)N12,0.4,
CCOC(=O)[C@H]1[C@H]2COc3ccc(Br)cc3[C@@H]2N2C(=O)N(c3ccc(F)cc3)C(=O)[C@@]12C,-1.9,
O=C(C1CC12CCCC2)N1CCC(CO)(Cc2ccccc2Cl)CC1 (centres undefined),13.0*,HuH7 TTR inh=5.8;TTR act confirm=-0.7
COc1ccc(C(=O)NCC(=O)OCC(=O)NCc2cccs2)cc1,0.3,
O=C(Nc1ccccc1Cl)c1ccc(S(=O)(=O)N2CCOCC2)cc1,2.1,
COc1cccc(C2C(C#N)=C(N)Oc3cc(C)n(Cc4ccccn4)c(=O)c32)c1OC (centres undefined),3.9,
C[C@H](CO)N1C[C@H](C)[C@@H](CN(C)Cc2ccccc2C(=O)O)OCc2cnnn2CCCC1=O,-0.5,
COc1ccc(NC(=O)c2sccc2C)c([N+](=O)[O-])c1,3.7,
Cc1cccc(CN2CCN(C3CN(Cc4cn(Cc5ccccc5C(F)(F)F)nn4)S(=O)(=O)C3)CC2)c1 (centres undefined),0.5,
COc1ccc(S(=O)(=O)N(C)C)cc1NC(=O)Cc1ccc(S(=O)(=O)N2CCOCC2)s1,-0.9,
CCCOC(=O)Nc1c(C)cccc1C(C)C,0.7,
CCN(CC)S(=O)(=O)c1ccc(Cc2ncc(C(F)(F)F)cc2Cl)s1,9.9*,HuH7 TTR inh=-10.9;TTR act confirm=-0.4
O=C1c2ccccc2C(=O)N1Cc1cccnc1,-1.6,
COc1ccc(Cn2ccc3ccc(-c4ccc5ccn(C(=O)C6CCCCC6)c5c4)cc32)cc1,-1.4,
COc1ccc(C(C)(NC(C)=O)c2nc(-c3cc(F)cc(F)c3)cs2)cc1 (centres undefined),-2.0,
SMILES,TTR transcr act,others
O=[N+]([O-])c1cccc(-c2noc(-c3ccco3)n2)c1,11.8*,HuH7 TTR inh=14.6*;TTR act confirm=-1.4
Cc1cc(NC(=O)C(C)SCC(=O)OC(C)C(=O)Nc2cccc(C#N)c2)no1 (centres undefined),-0.2,
COc1ccc(N2CCN(C(=O)c3ccncc3)CC2)cc1,-0.9,
Cc1ccc(C2=CC(=O)C[C@H](c3ccc(F)cc3)C2)cc1,-2.3,
COC(=O)[C@@]12CCCN1[C@H](c1ccc(-c3ccccc3)cc1)[C@H]1C(=O)N(C)C(=O)[C@H]12,3.6,
O=C1CN(C(=O)OCc2ccccc2)c2ccccc2N1,14.4*,HuH7 TTR inh=-9.5;TTR act confirm=0.1
CCOC(=O)CCCCC(=O)NC(CO)C(=O)NC (centres undefined),9.9*,HuH7 TTR inh=-5.1;TTR act confirm=0.3
Cc1ccc(-c2n[nH]c(=S)n2/N=C/c2ccncc2)cc1,10.0*,HuH7 TTR inh=5.7;TTR act confirm=0.0
O=C(Nc1ccccc1)OC[C@@H]1CSCCS(=O)(=O)N1,3.1,
CC(O)C(=O)N/N=C/c1cccc2ccccc12 (centres undefined),-0.6,
COc1ccc(C(F)(F)F)cc1NC(=O)C(OC(=O)CNC(=O)c1ccccc1)c1ccccc1 (centres undefined),0.8,
O=S(=O)(Nc1ccc(Cl)cc1)c1ccc2c(c1)CCO2,-3.2,
O=S(=O)(c1ccc(SCCOc2ccc(Br)cc2)nc1)N1CCCC1,-1.9,
CCC(C)N1C(=O)c2ccccc2C1C(=O)NC1CCCCCC1 (centres undefined),14.6*,HuH7 TTR inh=-24.2;TTR act confirm=-0.4
Cc1ccc(S(=O)(=O)N2CC3CCCC2C3)cc1 (centres undefined),0.1,
Cc1cc(C)cc(C(=O)N2CCC(CCC(=O)NC3CC3)CC2)c1,-0.3,
O=C(CSc1n[nH]c(=O)n1Cc1ccccc1)Nc1ccc(N2CCOCC2)cc1,-0.1,
Cc1c(C(=O)N2CCOCC2)oc2ccc(S(=O)(=O)N3CCCC3)cc12,1.5,
O=C(NCc1cccc(Cl)c1)O[C@H]1CC[C@@]23CCCN2C(=O)CCC[C@H]3C1,-1.8,
